Most compounds without a hit are left out; they make up all but 2.6% or so of the library.
ABHD5 PLIN5 PPI: ABHD5-PLIN5 protein interaction inhibition; inhibition, % at 4 µM; 360,000 compounds, 0.78% hits; Split G. princeps luciferase complementation, luminescence, 4 h; Q00G26+Q8WTS1;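 active = inhibition above the mean inhibition across every tested compound plus 3 SD, cut at about 22% in these data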
M18AAP inhibitor: PfM18AAP enzyme inhibition. recombinant PfM18AAP, H-Glu-NHMec fluorogenic cleavage. inhibition, % at 7.35 µM. 290,000 compounds, 1.2% hits;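 active = inhibition above the campaign mean inhibition over all tested compounds plus 3 SD, cut at about 28% in these data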
Rce1 inhib: inhibitors of yeast Ras-converting enzyme | AID 2563 | calls only | 290,000 compounds, 0.27% hits | yeast membranes, quenched prenylated peptide cleavage fluorescence;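 active = fall in fluorescence gain of 50% or more versus controls, with final raw signal at or below 3038400; inconclusive = same 50% fall but final raw signal above 3038400; inactive = fall in fluorescence gain under 50%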
Target sequence (Q03530 whole entry, looked up): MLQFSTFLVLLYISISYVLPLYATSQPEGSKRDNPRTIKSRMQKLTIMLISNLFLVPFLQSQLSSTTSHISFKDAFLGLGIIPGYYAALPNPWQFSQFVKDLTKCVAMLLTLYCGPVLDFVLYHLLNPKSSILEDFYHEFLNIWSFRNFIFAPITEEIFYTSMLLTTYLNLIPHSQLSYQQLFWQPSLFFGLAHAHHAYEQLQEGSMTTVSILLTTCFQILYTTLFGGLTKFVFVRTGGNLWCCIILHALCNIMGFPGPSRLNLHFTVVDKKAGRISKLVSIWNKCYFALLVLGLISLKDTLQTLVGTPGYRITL
Exocytosis inh: blocks lytic granule exocytosis; TALL-104 LAMP-1 surface exposure, flow cytometry; cells stimulated with thapsigargin and PMA; 360,000 compounds, 0.66% hits; inhibition, % at 10 µM;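 active = inhibition above about 55%, limit read from the data; inconclusive = no clear call, values can overlap the other calls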
Platelet DG rel: modulates dense granule release in human platelets | human platelet-rich plasma, SFLLRN dense granule ATP release, luminescence | inhibition, %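 (compounds screened at 7.5 µM in platelet-rich plasma)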 | 300,000 compounds, 0.22% hits;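 active = mean replicate score, as percent of positive control, at or above 50; inconclusive = mean below 50 but at least one replicate at or above 50; inactive = mean and every replicate below 50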
Each line names hits and unclear results; the compound was inactive in the other large screens.

COc1ccc(C(=O)O/N=C(\C)c2ccccc2)cc1	Platelet DG rel 64.9
COc1ccc2nc(C)cc(SCC(=O)N/N=C/c3cccc4ccccc34)c2c1	none
C#CCOCCOCCOCCNc1nc(N2CCN(C(=O)C([C@@H](C)CC)n3cc(C(N)CC(C)C)nn3)CC2)nc(N2CCN(C(=O)[C@H](CCCCN)n3cc(C(N)COC(=O)C(F)(F)F)nn3)CC2)n1 (some centres not stated)	none (no result: ABHD5 PLIN5 PPI, M18AAP inhibitor, Exocytosis inh)
Cc1ccc(/C=C2\SC(=S)N(c3cccnc3)C2=O)o1	M18AAP inhibitor 31
CCOC(=O)/C(C#N)=C1\CCCN1CC(N)=S	M18AAP inhibitor 31 (no result: Rce1 inhib)
Cc1ccc(NC2c3ncccc3C(=O)N2c2ccccc2C)cc1C (configuration not stated)	M18AAP inhibitor 29
O=c1sc2ccccc2c(=O)n1Cc1ccccc1F	none
Cc1nc(N)sc1-c1csc(Nc2cccc(C(=O)O)c2)n1	M18AAP inhibitor 29
CC(C)CC(=O)/C(=C\c1ccc(Cl)cc1Cl)n1cncn1	ABHD5 PLIN5 PPI 95
COc1ccc(C2CC(=O)N3CN(c4ccc(C)c(Cl)c4)CSC3=C2C#N)cc1 (configuration not stated)	none
COc1cccc(-n2c(SCC(=O)NCc3ccco3)nnc2-c2c[nH]c3ccccc23)c1	none
O=C(COC(=O)/C=C/C(=O)N1CCN(c2ccccc2)CC1)NCc1ccc(F)cc1	none
Fc1ccc(/C=N/Nc2nn[nH]n2)cc1	none
CN(C)CCCN(C(=O)c1cc(-c2cccs2)nc2ccccc12)c1nc2ccc(F)cc2s1	Rce1 inhib active
Clc1ccccc1Nc1nnc(-c2ccncc2)s1	Platelet DG rel 69
O=C(Nn1cnnc1)c1cc2c(s1)CCCC2	M18AAP inhibitor 32
Cc1cccc(OCc2nn[nH]n2)c1C	none
Cc1cccc2cc(/C=N/Nc3ccc(C(=O)O)cc3)c(Cl)nc12	none (no result: Rce1 inhib)
COc1ccc2c(c1)[nH]c1c(N3CCN(Cc4ccc5c(c4)OCO5)CC3)ncnc12	none
NC(=S)N/N=C/c1ccc(-c2ccc([N+](=O)[O-])cc2)o1	M18AAP inhibitor 42.2
CS(=O)(=O)c1ccc(Sc2nc3ccccc3[nH]2)c([N+](=O)[O-])c1	none
COc1cccc(-c2nn(-c3ccccc3)cc2C(=O)O)c1	Platelet DG rel 62
CS(=O)(=O)c1ccc(C(=O)Nc2ccc(N3CCOCC3)cc2)c(Cl)c1	none
CCN(CC)CCN(Cc1cc2cc3c(cc2[nH]c1=O)OCO3)C(=S)NCC1CCCO1 (configuration not stated)	M18AAP inhibitor 28.2
Cc1c(Cl)cccc1-n1c(-c2cccnc2)n[nH]c1=S	M18AAP inhibitor 31
COc1ccc(NC(=O)c2c(C)nn(Cc3ccccc3)c2Cl)cc1S(=O)(=O)N1CCOCC1	none
Cc1ccc(/C=C2/Sc3ccc(C(=O)NCCN4CCOCC4)cc3NC2=O)cc1	none
CCc1cc(C(=O)N/N=C/c2ccc(O)cc2)c2ccccc2n1	ABHD5 PLIN5 PPI 23
Cc1cc(N=Nc2ccccc2)c(NCC(O)C(O)C(O)CO)cc1C (configuration not stated)	ABHD5 PLIN5 PPI 22
Cc1cc(C)c(S(=O)(=O)Nc2cccc(-n3cnnn3)c2)c(C)c1	none
COc1cc(OC)c(C2CC(=O)N3CN(c4ccccc4C)CSC3=C2C#N)cc1OC (configuration not stated)	M18AAP inhibitor 43 (no result: ABHD5 PLIN5 PPI, Exocytosis inh)
O=C(O)CCCCCCC1C(=O)NC(=O)N1CCC(O)C1CCCCC1 (configuration not stated)	Platelet DG rel 87.9
COc1ccc2c(c1)c(C(=O)N/N=C/c1ccc(Br)cc1)c(C)n2C	none
COc1cccc(CN(C)Cc2nc3cc(C(F)(F)F)ccc3c(=O)[nH]2)c1	none
C#CCNC(=O)C1CCN(c2ccc(S(=O)(=O)N3CCOCC3)cc2Cl)CC1	none
CCOC(=O)c1c(CN(C)C)n(-c2ccccc2)c2cc(Br)c(OC)cc12	none
COc1ccc(C(=O)Nc2nc3ccccc3s2)c(OC)c1	Platelet DG rel 83
Cc1nc(N2CCOCC2)c2c(C)c(C(=O)Nc3ccccc3C(F)(F)F)sc2n1	Rce1 inhib active
CCOC(=O)c1c(-c2ccccc2)oc2ccc(OC(C)C(=O)O)cc12 (configuration not stated)	none
O=C(O)CCCCCNC(=O)c1ccc(Br)cc1	none
CNc1ccc(Br)cc(C(=O)/C=C/c2cccc(Cl)c2Cl)c1=O	Exocytosis inh 98.2 (no result: Rce1 inhib, Platelet DG rel)
Cc1nnc(N/N=C/c2ccc([N+](=O)[O-])cc2)n1N	none
CCOC(=O)c1sc(N2C(=O)C(O)=C(C(=O)c3ccc(C)o3)C2c2cccc([N+](=O)[O-])c2)nc1C (configuration not stated)	Platelet DG rel 51
CCN(CC)CCCN(Cc1cc2cc3c(cc2[nH]c1=O)OCO3)C(=S)NCCCN(C)C	Rce1 inhib active
CC(=O)Nc1ccc(-c2ccnc3c2CC(C(=O)Nc2ccc(Cl)c(C(F)(F)F)c2)O3)cc1 (configuration not stated)	none (no result: M18AAP inhibitor, Rce1 inhib, Platelet DG rel)
CCN(CC)Cc1c(O)ccc2c(=O)c(-c3ccccc3OC)coc12	Rce1 inhib active
CCC(C)NCCOCCOc1ccc(Cl)c(C)c1C (configuration not stated)	none
O=C(Cn1ncc2c3ccccc3n(Cc3ccc(Cl)cc3)c2c1=O)NCCCN1CCCC1=O	none
COc1cc(CNCc2ccncc2)cc(Br)c1OCc1ccccc1F	none
COCCn1cc(C(=O)NCCN(C)C)c2c3ccccc3n(C)c2c1=O	Rce1 inhib active
O=C(Nc1cccc(-c2cn3ccccc3n2)c1)C1CC1	Rce1 inhib active
COc1ccc(NC(=O)C/C(C)=N/NC(=O)c2cnccn2)c(OC)c1	none
CC(C)CN(C(=O)COC(=O)c1ccc([N+](=O)[O-])o1)C1CCS(=O)(=O)C1 (configuration not stated)	none
O=C(NCCC1=CCCCC1)NC1CCCCC1	Platelet DG rel 54
CC(C)[C@H](NS(=O)(=O)c1ccc(Cl)cc1)C(=O)OCC(=O)NCCN1C(=O)CSC1=O	none
Cc1ccc(NC(=O)c2ccc(NCCCN3CCC(C)CC3)c([N+](=O)[O-])c2)cc1F	Exocytosis inh 68
CC1(C)CC(=O)C=C(c2ccc(CO)cc2)C1=O	none (no result: M18AAP inhibitor, Rce1 inhib, Platelet DG rel)
N#CC1=C(SCc2ccccc2)NC(=O)CC1c1ccc(O)cc1 (configuration not stated)	M18AAP inhibitor 29

Screening data (PubChem BioAssay)
